Reference: ChEMBL document CHEMBL3988442, “University of Dundee, Small-Polar-MMV Screening Library” (2021)
For some assays here: Measured potencies and affinities stand elsewhere.

How the values were obtained:
Design in all cases: scale not given: direction of the effect not stated beside the values
[1] = molecular target: Protein translocase subunit SecA (Escherichia coli (strain K12)) (UniProt P10408); assay: Assay to Identify E. coli SecA ATPase Inhibitors; format: functional; settings: 30 µM
Chain of Protein translocase subunit SecA (Escherichia coli (strain K12)) (P10408 whole entry): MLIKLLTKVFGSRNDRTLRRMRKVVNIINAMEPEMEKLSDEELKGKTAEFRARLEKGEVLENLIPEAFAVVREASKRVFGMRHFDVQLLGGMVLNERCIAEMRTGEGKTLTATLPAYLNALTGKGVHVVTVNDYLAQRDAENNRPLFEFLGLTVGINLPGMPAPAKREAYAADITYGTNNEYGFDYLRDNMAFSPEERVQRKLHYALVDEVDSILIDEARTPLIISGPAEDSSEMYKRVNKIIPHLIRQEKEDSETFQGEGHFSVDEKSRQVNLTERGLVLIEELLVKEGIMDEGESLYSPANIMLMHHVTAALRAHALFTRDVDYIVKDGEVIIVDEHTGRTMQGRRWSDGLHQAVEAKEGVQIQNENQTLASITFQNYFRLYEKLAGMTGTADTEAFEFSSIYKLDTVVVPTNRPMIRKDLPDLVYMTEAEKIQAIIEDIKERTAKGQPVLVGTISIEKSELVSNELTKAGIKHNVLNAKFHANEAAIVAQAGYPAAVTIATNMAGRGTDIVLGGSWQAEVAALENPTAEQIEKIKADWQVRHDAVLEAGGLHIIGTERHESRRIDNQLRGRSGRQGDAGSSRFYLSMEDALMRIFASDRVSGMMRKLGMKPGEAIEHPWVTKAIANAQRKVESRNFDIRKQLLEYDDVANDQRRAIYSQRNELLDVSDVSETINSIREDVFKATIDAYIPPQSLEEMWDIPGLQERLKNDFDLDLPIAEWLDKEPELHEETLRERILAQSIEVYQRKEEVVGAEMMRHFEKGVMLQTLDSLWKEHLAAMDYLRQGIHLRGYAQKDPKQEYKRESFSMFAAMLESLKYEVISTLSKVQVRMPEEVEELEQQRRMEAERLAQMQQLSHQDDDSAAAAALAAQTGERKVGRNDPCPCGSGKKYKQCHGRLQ

[2] = molecular target: T1, Ubiquitin-activating enzyme e1, putative (Leishmania donovani (strain BPK282A1)) (UniProt E9BSI1); assay: Leishmania donovani Ubiquitin Activating Enzyme (LdE1); format: functional; settings: 30 µM
T1 sequence (whole entry): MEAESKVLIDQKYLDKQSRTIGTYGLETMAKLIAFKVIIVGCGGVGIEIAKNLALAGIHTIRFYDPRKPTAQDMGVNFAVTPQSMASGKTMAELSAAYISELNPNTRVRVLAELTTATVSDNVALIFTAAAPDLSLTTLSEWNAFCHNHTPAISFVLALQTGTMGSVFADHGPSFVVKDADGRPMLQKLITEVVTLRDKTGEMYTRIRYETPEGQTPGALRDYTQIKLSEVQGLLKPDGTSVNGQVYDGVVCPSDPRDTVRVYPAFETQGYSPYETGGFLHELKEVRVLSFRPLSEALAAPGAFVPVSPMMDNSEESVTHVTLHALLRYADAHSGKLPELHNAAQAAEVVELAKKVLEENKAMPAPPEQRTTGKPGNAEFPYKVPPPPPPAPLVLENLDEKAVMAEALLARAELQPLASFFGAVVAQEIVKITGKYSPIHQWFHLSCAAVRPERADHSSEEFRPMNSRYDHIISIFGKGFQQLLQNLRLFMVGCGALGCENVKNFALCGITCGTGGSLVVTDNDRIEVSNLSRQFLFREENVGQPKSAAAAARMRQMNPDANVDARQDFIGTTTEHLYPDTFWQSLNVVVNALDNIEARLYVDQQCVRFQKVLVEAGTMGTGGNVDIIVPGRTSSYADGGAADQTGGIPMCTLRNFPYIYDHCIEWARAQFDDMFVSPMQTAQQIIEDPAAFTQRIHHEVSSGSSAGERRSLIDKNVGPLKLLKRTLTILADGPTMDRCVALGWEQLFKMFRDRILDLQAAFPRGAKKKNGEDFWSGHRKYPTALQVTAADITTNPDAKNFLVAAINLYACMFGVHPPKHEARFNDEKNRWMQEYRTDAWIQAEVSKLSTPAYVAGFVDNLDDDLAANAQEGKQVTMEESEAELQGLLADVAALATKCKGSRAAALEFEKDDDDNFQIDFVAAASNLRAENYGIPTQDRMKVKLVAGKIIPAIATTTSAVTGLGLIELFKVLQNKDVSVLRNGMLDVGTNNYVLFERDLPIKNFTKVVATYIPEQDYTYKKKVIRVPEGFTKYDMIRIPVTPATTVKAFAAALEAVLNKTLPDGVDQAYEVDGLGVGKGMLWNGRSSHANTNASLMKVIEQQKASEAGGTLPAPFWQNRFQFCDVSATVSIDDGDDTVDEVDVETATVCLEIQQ

[3] = molecular target: AMP-activated protein kinase, AMPK (Homo sapiens) (UniProt P54646+O43741+P54619+Q9UGJ0+Q9Y478+Q13131+Q9UGI9); assay: AMP-dependent Kinase enzyme assay. An in vitro enzyme assay that detects ADP turnover that is directly proportional to AMPK activity. This uses naive AMPK that is activated during the assay with MK-8722; format: functional; settings: 30 µM
[4] = molecular target: Sialic acid-binding Ig-like lectin 9 (Homo sapiens) (UniProt Q9Y336); assay: Hs-Siglec9 ALPHAscreen SOP 20170721; settings: 10 µM
Chain of Sialic acid-binding Ig-like lectin 9 (Homo sapiens) (Q9Y336 whole entry): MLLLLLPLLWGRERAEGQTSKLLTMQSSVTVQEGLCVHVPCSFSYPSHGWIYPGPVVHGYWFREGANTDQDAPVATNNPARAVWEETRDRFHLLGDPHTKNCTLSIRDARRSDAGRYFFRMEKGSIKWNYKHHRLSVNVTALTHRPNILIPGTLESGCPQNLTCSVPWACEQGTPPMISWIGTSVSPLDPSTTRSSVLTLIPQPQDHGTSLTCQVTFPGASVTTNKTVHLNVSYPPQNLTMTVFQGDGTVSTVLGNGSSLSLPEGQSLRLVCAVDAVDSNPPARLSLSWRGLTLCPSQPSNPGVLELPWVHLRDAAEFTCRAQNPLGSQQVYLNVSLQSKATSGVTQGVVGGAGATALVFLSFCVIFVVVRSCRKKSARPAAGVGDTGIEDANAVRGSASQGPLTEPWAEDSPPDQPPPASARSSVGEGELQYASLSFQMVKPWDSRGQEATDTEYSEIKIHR

Trypanosoma cruzi = assay: Trypanosoma cruzi phosphomannomutase and mannose-1-phosphate guanylyltransferase assay; format: functional; settings: 10 µM
[5] = molecular target: T2, Arginase-2, mitochondrial (Homo sapiens) (UniProt P78540); assay: in vitro enzyme assay to detect the production of urea directly proportional to the activity of Arginase II; format: functional; settings: 33.3 µM; also: in the data most compounds retested in dose-response had high values
T2 sequence (whole entry): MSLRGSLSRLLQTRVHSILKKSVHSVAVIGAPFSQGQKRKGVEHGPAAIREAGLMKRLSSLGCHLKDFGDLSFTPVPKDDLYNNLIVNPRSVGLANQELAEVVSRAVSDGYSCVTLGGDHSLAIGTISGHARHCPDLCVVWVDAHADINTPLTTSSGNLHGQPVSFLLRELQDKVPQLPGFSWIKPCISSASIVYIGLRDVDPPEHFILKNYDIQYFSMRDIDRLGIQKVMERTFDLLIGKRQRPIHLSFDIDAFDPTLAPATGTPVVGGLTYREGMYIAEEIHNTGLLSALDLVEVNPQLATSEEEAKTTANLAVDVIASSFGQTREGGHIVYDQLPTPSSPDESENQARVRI

[6] = molecular target: T3, Proteasome subunit beta (Trypanosoma cruzi) (UniProt O96673); assay: Trypanosoma cruzi proteasome chymotrypsin-like activity (TcProtChymo) assay.; also: in the data most compounds retested in dose-response had high values; format: functional; settings: 9.37 µM
T3 sequence (whole entry): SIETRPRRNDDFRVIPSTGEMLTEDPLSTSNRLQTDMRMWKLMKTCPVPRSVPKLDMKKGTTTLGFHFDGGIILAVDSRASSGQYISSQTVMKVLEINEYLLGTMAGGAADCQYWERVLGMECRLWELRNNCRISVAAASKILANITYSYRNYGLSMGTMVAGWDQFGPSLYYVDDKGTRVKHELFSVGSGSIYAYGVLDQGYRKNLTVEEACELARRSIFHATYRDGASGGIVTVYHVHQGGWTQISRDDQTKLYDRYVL

Homo sapiens = species on record: Homo sapiens; assay: To identify inhibition of the IFN signalling (Jak-Stat) pathway via expression of an eGFP reporter gene under the control of an IFN-stimulated response element (ISRE) containing MxA promoter.; format: functional; settings: 30 µM
[7] = molecular target: T4, Tyrosyl-tRNA synthetase, putative (Trypanosoma cruzi (strain CL Brener)) (UniProt Q4DSP6); assay: Trypanosoma cruzi tyrosyl tRNA synthetase (TcYRS) _High Tyrosine SOP; format: functional; settings: 30 µM; also: in the data most compounds retested in dose-response had high values
T4 sequence (whole entry): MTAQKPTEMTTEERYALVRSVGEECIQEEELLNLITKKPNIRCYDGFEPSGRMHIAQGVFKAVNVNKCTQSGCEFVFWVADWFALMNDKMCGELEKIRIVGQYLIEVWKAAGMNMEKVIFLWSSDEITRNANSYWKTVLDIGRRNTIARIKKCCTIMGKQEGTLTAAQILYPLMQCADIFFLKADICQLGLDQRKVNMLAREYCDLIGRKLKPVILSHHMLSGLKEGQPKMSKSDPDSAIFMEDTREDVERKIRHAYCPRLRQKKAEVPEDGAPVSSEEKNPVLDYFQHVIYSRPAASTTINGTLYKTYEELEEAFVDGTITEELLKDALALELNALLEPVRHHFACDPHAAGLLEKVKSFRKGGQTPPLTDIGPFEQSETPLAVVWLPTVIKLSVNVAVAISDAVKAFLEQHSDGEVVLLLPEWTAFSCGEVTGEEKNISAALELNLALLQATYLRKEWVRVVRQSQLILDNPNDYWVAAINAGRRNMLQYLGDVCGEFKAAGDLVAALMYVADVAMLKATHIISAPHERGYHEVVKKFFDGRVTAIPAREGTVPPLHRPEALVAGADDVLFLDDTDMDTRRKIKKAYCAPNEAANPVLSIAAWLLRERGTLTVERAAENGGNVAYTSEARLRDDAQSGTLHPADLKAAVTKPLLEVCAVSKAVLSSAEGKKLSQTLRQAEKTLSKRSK

[8] = molecular target: T4, Tyrosyl-tRNA synthetase, putative (Trypanosoma cruzi (strain CL Brener)); assay: Trypanosoma cruzi tyrosyl tRNA synthetase (TcYRS) SOP; format: functional; settings: 30 µM
[9] = molecular target: Chromo domain-containing protein 1 (Saccharomyces cerevisiae (strain ATCC 204508 / S288c) (Baker's yeast)) (UniProt P32657); assay: ScCHD-1 Enzyme Inhibition Assay; format: functional; settings: 30 µM; also: in the data most compounds retested in dose-response had high values
Chain of Chromo domain-containing protein 1 (Saccharomyces cerevisiae (strain ATCC 204508 / S288c) (Baker's yeast)) (P32657 whole entry, the tested form may be a part): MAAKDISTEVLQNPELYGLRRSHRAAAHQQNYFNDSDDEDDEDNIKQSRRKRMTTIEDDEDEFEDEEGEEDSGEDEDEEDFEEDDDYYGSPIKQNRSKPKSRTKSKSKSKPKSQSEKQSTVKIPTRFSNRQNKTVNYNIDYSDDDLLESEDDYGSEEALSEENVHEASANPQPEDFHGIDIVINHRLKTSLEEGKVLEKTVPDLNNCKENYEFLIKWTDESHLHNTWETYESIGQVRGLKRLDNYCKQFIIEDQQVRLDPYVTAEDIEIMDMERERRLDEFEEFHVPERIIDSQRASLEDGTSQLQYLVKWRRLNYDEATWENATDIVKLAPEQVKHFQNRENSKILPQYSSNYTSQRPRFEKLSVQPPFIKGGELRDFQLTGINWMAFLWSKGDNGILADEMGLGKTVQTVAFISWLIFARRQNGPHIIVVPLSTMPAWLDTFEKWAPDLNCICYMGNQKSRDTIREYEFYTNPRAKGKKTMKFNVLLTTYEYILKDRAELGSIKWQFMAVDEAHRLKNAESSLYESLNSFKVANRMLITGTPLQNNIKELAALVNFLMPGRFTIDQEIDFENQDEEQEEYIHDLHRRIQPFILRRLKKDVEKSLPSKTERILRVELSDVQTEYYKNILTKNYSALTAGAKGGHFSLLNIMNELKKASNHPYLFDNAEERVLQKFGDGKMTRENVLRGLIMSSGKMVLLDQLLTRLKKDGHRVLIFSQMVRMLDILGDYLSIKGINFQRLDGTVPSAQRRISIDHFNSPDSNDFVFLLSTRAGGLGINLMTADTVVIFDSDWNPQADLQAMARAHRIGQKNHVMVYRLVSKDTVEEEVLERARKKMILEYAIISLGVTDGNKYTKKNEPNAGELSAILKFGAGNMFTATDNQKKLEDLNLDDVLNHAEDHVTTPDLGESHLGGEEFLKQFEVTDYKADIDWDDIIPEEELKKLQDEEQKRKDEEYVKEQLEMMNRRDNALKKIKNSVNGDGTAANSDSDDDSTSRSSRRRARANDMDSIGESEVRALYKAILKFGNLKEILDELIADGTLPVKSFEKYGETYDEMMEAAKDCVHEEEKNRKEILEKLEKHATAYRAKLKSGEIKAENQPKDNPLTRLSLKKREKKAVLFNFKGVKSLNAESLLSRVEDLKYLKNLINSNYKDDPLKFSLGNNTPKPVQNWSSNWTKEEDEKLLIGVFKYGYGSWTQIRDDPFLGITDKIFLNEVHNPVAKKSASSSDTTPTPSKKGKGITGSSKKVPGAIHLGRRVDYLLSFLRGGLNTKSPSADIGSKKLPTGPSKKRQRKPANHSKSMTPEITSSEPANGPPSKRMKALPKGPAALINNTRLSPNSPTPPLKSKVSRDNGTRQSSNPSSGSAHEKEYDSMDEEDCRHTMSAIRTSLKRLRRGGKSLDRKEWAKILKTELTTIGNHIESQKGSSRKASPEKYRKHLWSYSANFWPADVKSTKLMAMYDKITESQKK

Structure (SMILES) | Percent Effect [1] [%] | Percent Effect [2] [%] | Percent Effect [3] [%] | Percent Effect [4] [%] | Percent Effect (Trypanosoma cruzi) [%] | Percent Effect [5] [%] | Percent Effect [6] [%] | Percent Effect (Homo sapiens) [%] | Percent Effect [7] [%] | Percent Effect [8] [%] | Percent Effect [9] [%]
Cc1ccc(CN(Cc2cccnc2)C2CC(C)(C)NC(C)(C)C2)s1 | -5.72 | 1.35 | 9.33 | -0.663 | -3.36 | -5.8 | 10.1 | 13.4 | 2.15 | -1.3 | -9.11
COc1ccc(CCN2CCN(C(=O)c3scnc3C)CC2)cc1 | -2.7 | 10.5 | 2.58 | 0.569 | 3.8 | -3.55 | 16 | -22.1 | 6.38 | 10.4 | -3.62
COc1ccc(C(O)CNc2c(C#N)c(=O)n(C)c(=O)n2C)cc1 (configuration not stated) | 0.0916 | 12.7 | 4.15 | -13.6 | -6.33 | 5.32 | 2.87 | 9.61 | 5.42 | 11.4 | -5.56
CCN(C)c1ccc(C(=O)N(CCOC)Cc2ccccn2)cc1 | -4.29 | 21.3 | -3.55 | 21.4 | 7.89 | 38.5 | 15.2 | 20.7 | 6.01 | 21 | -5.22
CC(C)Nc1nc(N2CCOCC2)nc2c1CN(Cc1ccoc1)CC2 | -4.76 | 5.33 | 12.8 | 1.46 | -1.97 | 6.76 | 7.84 | 8.61 | 7.45 | 16.7 | -3.95
CSCC[C@H](N)C(=O)NCc1cc2n(n1)CCCN(C1CCCCC1)C2 | -0.291 | 12.5 | -5.04 | 5.09 | 4.37 | 36.2 | 13.7 | 2.41 | 4.21 | 12.8 | -3.52
Cc1cc(C(F)(F)F)nn1CC(C)C(=O)Nc1ccncc1 (configuration not stated) | -6.4 | 6.67 | -0.198 | 8.65 | 0.786 | -2.64 | 10.9 | 19.9 | 1.06 | -12.8 | -5.12
Cn1ccnc1CN1CCCCC1Cn1cccn1 (configuration not stated) | -4.99 | 3.8 | 0.666 | 3.72 | 0.718 | 0.215 | -1.03 | 4.51 | 6.25 | 10.1 | -20.8
COCC(=O)N1CCCC1c1cc(Nc2nnc(C)s2)nc(C)n1 (configuration not stated) | -7.56 | 0 | -6.16 | 10.2 | 7.09 | -3.96 | -2.38 | 8.53 | 4.25 | 8.97 | -5.17
CC(NC(=O)C1=NN(C)C(=O)CC1)c1ccc(Cl)cc1Cl (configuration not stated) | -2.53 | 16.4 | 8.07 | 9.9 | 2.74 | 8.64 | 11.9 | 16.3 | 2.15 | 20 | -7.04
Cc1ccoc1C(=O)NC1CCN(Cc2csc3c(F)cccc23)CC1 | -4.82 | -1.27 | -4.47 | -1.87 | -0.308 | -3.66 | 9.61 | 17.2 | 6.25 | 10.1 | -13.8
CSCc1cccc(S(=O)(=O)NCCCN2CCOCC2)c1 | -6.05 | 5.2 | 1.35 | 8.61 | 3.64 | -6.9 | 3.33 | -22.2 | 4.3 | 11.1 | -3.9
Cc1cc(CNC(=O)N2CCN(c3nc(C)c(C)s3)CC2)no1 | -9.13 | 18.9 | -4.31 | 31.4 | 9.18 | 45 | 17.2 | 14 | 8.91 | 15.8 | -4.46
COCC(=O)NCc1cc(=O)n2c(n1)CN(CC1CCOC1)CCC2 (configuration not stated) | 0.158 | 13.5 | 2.63 | -10.2 | 0.0978 | -2.23 | 8.12 | 8.83 | -1.08 | 12.8 | -2.53
CCn1ncc2c1C(COCC1CC1)CN(C(=O)c1cccs1)C2 (configuration not stated) | 1.75 | 24.7 | -1.43 | 2.69 | -0.794 | -6.39 | 13.6 | 21.1 | 7.29 | 13.6 | -3.6
Cc1noc(C(C)C)c1C(=O)NS(=O)(=O)c1ccc(Cl)cc1 | -5.93 | 2.63 | 7.93 | 1.74 | 3.8 | 0 | 17.9 | 9.23 | 6.38 | 7.79 | 3.02
NC(=O)C1CCN(c2nc3nccc(-c4ccccc4)c3c(=O)[nH]2)CC1 | -4.01 | 2.74 | -6.46 | 3.02 | 6.75 | -7.19 | 14.8 | 5.49 | 1.04 | 6.17 | -5.09
Cc1cccnc1NC(=O)C1CCCN1Cc1ccccc1 (configuration not stated) | -3.6 | 2.67 | -2.13 | -2.53 | -9.06 | -3.12 | 21.3 | 16.8 | 0.546 | -1.24 | -9.24
COC(=O)c1ccc(C(=O)NS(=O)(=O)c2cncc(Br)c2)cc1 | -4.86 | 0 | 0.578 | 3.83 | -2.9 | -0.952 | 15.7 | 26.4 | -0.529 | 2.44 | -0.393
CCCNC(=O)c1c(-n2cnnn2)sc2c1CCC2 | -1.2 | 7.89 | 4.3 | 2.22 | -9.45 | 3.55 | 9.3 | 2.78 | 5.32 | 0 | -5.31
CCc1nnc2n1CCN(C(=O)c1ccc(C(F)(F)F)nc1C)C2 | -6.11 | 20.2 | -4.83 | 14.3 | 5.95 | -6.08 | 9.09 | -2.36 | 2.46 | 16.5 | -8.19
Cc1nccn1-c1cc(CNC(=O)CCNC(=O)C2CCCC2)ccn1 | -5.76 | 21.1 | -10 | 9.11 | 6.63 | -4.68 | 5.84 | 5.17 | 8.37 | 23.5 | -6.78
